Assay outcomes deposited in PubChem by National Center for Advancing Translational Sciences (NCATS).
3T3 cytotox = NIH 3T3 cell cytotoxicity; NIH 3T3 viability, CellTiter-Glo ATP luminescence, 48-72 h; Potency, µM (top dose mostly 96.7 µM), most hits filed as inhibitors; 94,000 tested, 4.3% active; note: nearly all actives have a fitted effect of over 55% in size
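Mouse fibroblast NIH 3T3 cells, 400 per well, received compound via pintool and were incubated for 48 or 72 hr prior to CellTiter-Glo ATP luminescence measurement.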
Luciferase inh = blocks purified firefly luciferase enzyme activity; P08659; purified P. pyralis luciferase, luminescence, biochemical; Potency, µM (series often up to 115 µM), most hits filed as inhibitors; 76,000 tested, 2.5% active; note: nearly all actives have a fitted effect of over 65% in size
Target sequence (P08659 whole entry, looked up): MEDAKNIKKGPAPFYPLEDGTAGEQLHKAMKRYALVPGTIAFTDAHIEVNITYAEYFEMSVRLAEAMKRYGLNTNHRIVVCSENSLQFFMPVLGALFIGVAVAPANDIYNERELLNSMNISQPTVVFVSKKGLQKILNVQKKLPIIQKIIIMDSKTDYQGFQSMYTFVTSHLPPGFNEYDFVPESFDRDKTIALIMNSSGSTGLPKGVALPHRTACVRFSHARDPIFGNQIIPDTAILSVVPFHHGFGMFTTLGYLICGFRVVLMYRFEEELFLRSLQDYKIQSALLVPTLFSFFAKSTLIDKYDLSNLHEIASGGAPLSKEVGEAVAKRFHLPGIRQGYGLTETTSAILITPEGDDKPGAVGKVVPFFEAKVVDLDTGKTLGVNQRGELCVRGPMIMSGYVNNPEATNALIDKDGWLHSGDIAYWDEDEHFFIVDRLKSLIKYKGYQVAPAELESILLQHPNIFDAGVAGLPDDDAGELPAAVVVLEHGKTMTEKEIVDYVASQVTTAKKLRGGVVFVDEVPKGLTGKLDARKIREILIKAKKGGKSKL
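Luminescence read by CCD imager after adding enzyme (10nM final) to wells holding compound, titrated in qHTS. Substrates 10uM each D-luciferin and ATP; buffer 50mM Tris acetate pH 7.5, 10mM Mg acetate, Tween-20, BSA.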
NPR1 antag = human Npr1 receptor antagonism | P16066 | HEK293 hNpr1 GloSensor cGMP, ANP-stimulated luminescence | Potency, µM (doses to about 46.3 µM), most hits filed as inhibitors | 76,000 tested, 1.6% active; calls by dose curve; note: nearly all actives have a fitted effect of over 60% in size
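HEK293 cells stably expressing human Npr1 and cGMP GloSensor pGS-40F, loaded 2 h with 2% GloSensor reagent, given compound 30 min at room temperature. Luminescence read before and 20 min after 0.1 nM hNppA.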
HEK cytotox = HEK 293 cell cytotoxicity; HEK 293 viability, ATP luminescence (CellTiter-Glo), 48-72 h; Potency, µM (series often up to 115 µM), usual class: inhibitors; 94,000 tested, 6.6% active; note: nearly all actives have a fitted effect of over 60% in size
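HEK 293 seeded at 250 cells/well receive compound via pintool. After 48 or 72 hr at 37 degree Celsius, 5% CO2 and 95% humidity, CellTiter-Glo is dispensed and luminescence read following 10 min at room temperature.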
Large screens that a line does not name were inactive. Hits are enriched below; roughly 11% of the tested compounds scored in any of these assays. Unless noted, calls come from the whole dose curve; as a rule, active = well fitted curve in the direction sought with a large enough effect; inconclusive = small, poorly fitted or top-dose-only effect, or another doubt; inactive = no such curve, though single readings can be large; an effect the other way counts as inactive or inconclusive.

Cc1ccc(C(=O)N2CCC3(CC2)CCN(CCc2ccccc2)c2ccccc2O3)cc1	3T3 cytotox 39.8µM, HEK cytotox inconclusive
OCc1ccc(CN2CCC[C@H]2c2nc(-c3ccc(N4CCOCC4)nc3)no2)o1	HEK cytotox inconclusive
CC1=C[C@@H](CNCc2ccccc2)[C@H](C(C)C)C[C@H]1Cc1nc2c(C)cccc2[nH]1	3T3 cytotox 28µM, NPR1 antag inconclusive, HEK cytotox 25µM
O=C(c1ccc(Cl)cc1)N1CCOC(CN(C(=O)c2ccc(F)cc2)C2CCCC2)C1 (configuration not stated)	3T3 cytotox inconclusive, HEK cytotox 45µM
COc1cc(-c2onc(C)c2C(=O)NCCC(c2ccccc2)c2ccccc2)cc(OC)c1OC	3T3 cytotox inconclusive, HEK cytotox 35µM
O=C1CCCN1CCN1CCOc2c(O)cc(-c3csc4ccccc34)cc2C1	3T3 cytotox inconclusive, HEK cytotox 45µM
O=C(C1CCCCCC1)N1CCC(n2cc(C3CCCCC3)nn2)CC1	3T3 cytotox inconclusive, NPR1 antag inconclusive, HEK cytotox 89µM
Cc1cnc(C)n1C1CCN(S(=O)(=O)c2ccccc2)CC1	3T3 cytotox inconclusive, HEK cytotox inconclusive
NC(=O)c1cccc(CN2CCC3(CC2)Cc2ccccc2N(C(=O)c2ccc(Cl)cc2)C3)c1	3T3 cytotox inconclusive, HEK cytotox 39.8µM (no result: Luciferase inh, NPR1 antag)
COCCNC(=O)[C@H]1C[C@H](Oc2ccccc2)CN1Cc1ccc2[nH]ccc2c1	3T3 cytotox inconclusive, HEK cytotox 10µM
O=C(c1ccccc1)N1Cc2ccccc2CC2(CCCCN2CC2CCNC2)C1 (configuration not stated)	3T3 cytotox inconclusive, HEK cytotox 79µM (no result: Luciferase inh, NPR1 antag)
CN(Cc1cccc2cnccc12)C(=O)COc1ccc(Cl)cc1Cl	3T3 cytotox inconclusive, NPR1 antag inconclusive, HEK cytotox 45µM
Cc1cc(C)cc(C2(CNC(=O)C3CC4(CCNCC4)CN3)CCCC2)c1 (configuration not stated)	3T3 cytotox inconclusive, HEK cytotox 79.4µM
COCc1ccc2c(c1)c(OC(C)(C)C(=O)NCCN1CCOCC1)nn2Cc1ccccc1	3T3 cytotox inconclusive, HEK cytotox inconclusive
CCCc1noc(-c2nnn3c2COC(c2ccc(OC)cc2)C3)n1 (configuration not stated)	none
CC(NC(=O)C1(N2CCCCC2)Cc2ccccc2C1)c1cnn(C)c1 (configuration not stated)	none
CC(=O)Oc1ccccc1C(=O)Nc1ccc2c(c1)CN(Cc1ccc(Cl)cc1)C(=O)C(C)O2 (configuration not stated)	3T3 cytotox 25µM, NPR1 antag inconclusive, HEK cytotox inconclusive
COc1ccc(NC(=O)c2cnc3n[nH]c(-c4ccc(OC)cc4C)c3n2)cc1	3T3 cytotox 44.7µM, HEK cytotox inconclusive
Cn1ncc2c(C(=O)NCc3cccc(Cl)c3)cc(-c3ccc(Cl)cc3Cl)nc21	none (no result: Luciferase inh, NPR1 antag)
O=C1NC2(CN(C(=O)c3ccccc3)C2)Oc2ccccc21	none
Cc1ccc(CN2CCOC[C@H](Oc3ccc(C(F)(F)F)cc3)C2)cc1	3T3 cytotox 79µM, HEK cytotox 100µM
CN(C)c1ccc(C(=O)N[C@H]2C[C@@H](c3nc(-c4ccc5ccccc5c4)no3)N(C)C2)cc1	3T3 cytotox inconclusive, HEK cytotox inconclusive
COc1ccc(CC(=O)N2CCC(N3C(=O)c4c(c(C)nn4-c4ccccc4)C3C(C)C)C2)cc1 (configuration not stated)	3T3 cytotox 40µM, HEK cytotox inconclusive (no result: Luciferase inh, NPR1 antag)
COc1ccc(OCc2nc(C3CN(C(=O)C4(c5ccccc5)CC4)C3)no2)cc1	3T3 cytotox inconclusive, HEK cytotox inconclusive
c1ccc(OCC2CN(Cc3ccc4[nH]ccc4c3)CC23CN(c2ccccc2)C3)cc1 (configuration not stated)	3T3 cytotox 25µM, NPR1 antag inconclusive, HEK cytotox 28µM
O=C(CC1CCCC1)N1CCCC(Cc2nncn2Cc2ccccc2)C1 (configuration not stated)	none (no result: Luciferase inh, NPR1 antag)
O=C(N[C@H]1CO[C@H]2[C@@H]1OC[C@@H]2Nc1nccc(-c2ccc(-c3ccccc3)cc2)n1)C1CC1	NPR1 antag inconclusive, HEK cytotox inconclusive
CN1Cc2ccc(C(=O)Nc3ccc4cn[nH]c4c3)cc2OCC1=O	3T3 cytotox inconclusive, Luciferase inh 32µM
COc1ccc(OC)c(CN2CCC3(CC2)OC(=O)N(Cc2ccc(O)cc2)C3(C)c2ccccc2)c1 (configuration not stated)	3T3 cytotox inconclusive, NPR1 antag inconclusive, HEK cytotox inconclusive
COCCN[C@@H]1C[C@@H]2c3[nH]c4ccccc4c3C[C@@H](C(=O)OC)N2[C@H](c2ccc(Cl)c(F)c2)C1	3T3 cytotox 14µM, NPR1 antag inconclusive, HEK cytotox inconclusive
COc1ccc(NC(=O)C2(C)CCCc3cnc(Nc4cccnc4)nc32)cc1 (configuration not stated)	3T3 cytotox 35.5µM
CCCN1C(=O)CCc2cc(NC(=O)CCOC)ccc21	none
COc1ccc(-c2[nH]nc3ncc(C(=O)N4CC(O)C4)nc23)c(C)c1	3T3 cytotox 7.94µM, HEK cytotox inconclusive
